# The source made the active and inactive calls. Rule for the calls: active = hit-call score of the fitted dose curve at least 0.9, where 1 is the maximum; inactive = score below 0.9. Peptide text beside a SMILES is read from it.
# Test: ATG_NF_kB_CIS: Attagene CIS-FACTORIAL HepG2 Assay for human Nuclear Factor Kappa B (NF-kB) (AID 2282991)
# Details: HepG2 Attagene cis-factorial NF-kB reporter mRNA; actives raise or lower the signal
# Experimental: ATG_CIS is a cell-based, multiplexed-readout assay that uses HepG2, a human liver cell line, with measurements taken at 24 hours after chemical dosing in a 24-well plate.ATG_NF_kB_CIS is one of 52 assay component(s) measured or calculated from the ATG_CIS assay. It is designed to make measurements of mRNA induction, a form of inducible reporter, as detected with fluorescence intensity signals by Reverse transcription polymerase chain reaction (RT-PCR) and Capillary electrophoresis technology.Data from the assay component ATG_NF_kB_CIS was analyzed into 1 assay endpoint. This assay endpoint, ATG_NF_kB_CIS, was analyzed with bidirectional fitting relative to DMSO as the negative control and baseline of activity. Using a type of inducible reporter, measures of mRNA for gain or loss-of-signal activity can be used to understand the reporter gene at the transcription factor-level as they relate to the gene NFKB1. Furthermore, this assay endpoint can be referred to as a primary readout, because this assay has produced multiple assay endpoints where this one serves a reporter gene function. To generalize the intended target to other relatable targets, this assay endpoint is annotated to the dna binding intended target family, where the subfamily is NF-kappa B.
# Human liver HepG2 cells are transiently transfected with multiple reporter transcription units (MRTUs) in 6-well plates using FuGene 6 reagent (Roche; 3 ml FuGene/1 mg DNA). The MRTU constructs are regulated by a cis-regulating element (promoter). […] A major difference between the CIS and TRANS system is that in CIS activities of endogenous TFs are measured, whereas the TRANS assay evaluates changes in activities of exogenous, chimeric NR-Gal4 proteins. […] At the end of 24 hour incubation, total RNA was isolated using TriZol reagent (Invitrogen). The isolated RNA is then reverse-transcribed using oligo(dT) primer and Mo-MLV reverse transcriptase (Invitrogen) with DNAse I (Ambion) treatment for 30 min. The one-tenth of the produced cDNA was amplified by PCR using Taq DNA polymerase (Invitrogen) and two reporter sequence-specific primers. The PCR products were fluorescently labeled by primer extension with 6-arboxyfluorescein (6-FAM) 5'-labeled reporter sequence-specific primer (2 min at 95 C, 20 s at 68 C and 10 min at 72 C) and these products were digested with 5U of HpaI (New England Biolabs) for 2h at 37 C. The fragments were purified using Qiaquick PCR columns (Qiagen), analyzed on an ABI 3130xL genetic analyzer (Applied Biosystems) with peak positions identified by using a set of X-rhodamine (ROX)-labeled MapMarker1000 molecular weight standards (BioVentures). The raw capillary electrophoresis data was processed using Attagraph software (Attagene).
Compound,outcome,AC50
CC(C)CCCCCOC(=O)CS,inactive,–
O=C(O)C(F)(F)C(F)(F)C(F)(F)C(F)(F)C(=O)O,inactive,–
Nc1nc(N)nc(-c2ccccc2)n1,inactive,–
CCCCCC[C@@H](O)C/C=C\CCCCCCCC(=O)OCC(O)CO (stereo not given in full),inactive,–
COC(=O)[C@H](Cc1ccccc1)NC(=O)[C@@H](N)CC(=O)O (H-Asp-Phe-OMe),inactive,–
CCc1cccc(CC)c1,inactive,–
COC(=O)c1ccc(C(=O)OC)c(C(=O)OC)c1,inactive,–
Cn1cccc1,inactive,–
OCCCc1ccccc1,inactive,–
Cn1ccnc1,inactive,–
CC1CC(=O)CC(C)(C)C1 (stereo not given),inactive,–
O=C(O[C@@H]1Cc2c(O)cc(O)cc2O[C@@H]1c1cc(O)c(O)c(O)c1)c1cc(O)c(O)c(O)c1,inactive,–
CCCCOCCOCCOC(C)=O,inactive,–
CC(CCC(=O)O)(c1ccc(O)cc1)c1ccc(O)cc1,inactive,–
N#Cc1ccc(C(c2ccc(C#N)cc2)n2cncn2)cc1,inactive,–
CCN1CN(CC)CN(CC)C1,inactive,–
CCC[Si](OC)(OC)OC,inactive,–
Oc1c(Cl)cc(Cl)c(Cl)c1Cl,inactive,–
CC1(C)CC(O)CC(C)(C)N1[O],inactive,–
O=C1CCCCCCCCCCCN1,inactive,–

Compound,outcome,AC50
O=C(O)c1ccc2c(c1)C(=O)OC2=O,inactive,–
CC(C)(CO)C(O)C(=O)NCCCO (stereo not given),inactive,–
CCCCC(C=O)CC (stereo not given),inactive,–
CCCCCOC(=O)CCCCC,inactive,–
N#Cc1ccc(C2CCCc3cncn32)cc1 (stereo not given),inactive,–
Cc1c[nH]c(=O)[nH]c1=O,inactive,–
CC(=O)OCc1ccccc1,inactive,–
CC=C(C)C(C)=O,inactive,–
C1CCSC1,inactive,–
CCOc1ccc(NC(N)=O)cc1,inactive,–
COc1ccc(C(=O)/C(Br)=C\C(=O)O)cc1,–,13 µM (active)
N=C1C=CC(=C(c2ccc(N)cc2)c2ccc(N)cc2)C=C1,–,41.1 µM (active)
CC(C)c1cccc(C(C)C)c1N,inactive,–
CC(CC(C)C)=NO,inactive,–
CCCCCCOc1ccc(N)cc1,inactive,–
CC(C)C(=O)OCCc1ccccc1,inactive,–
CC(C)c1ccc(O)c(C(C)C)c1,inactive,–
CC(C)(C)N,inactive,–
CCCCOCC(C)O (stereo not given),inactive,–
C/C=C/C=C/CCCCCCCO,inactive,–

# — PubChem BioAssay (EPA / NIEHS)
